ERK AVP inh: qHTS Assay for Inhibitors of the ERK Signaling Pathway using a Homogeneous Screening Assay | HEK293-V1b, vasopressin-stimulated pERK AlphaScreen | Potency, µM (titrated, usually from 57.5 µM), actives largely listed as inhibitors | 72,000 tested, 0.99% active; note: nearly all actives have a fitted effect of over 55% in size
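Overnight-seeded V1b-HEK293 cells in 1% FBS got compound, then vasopressin (25 nM final, 5 min, 37C), then lysis buffer. AlphaScreen detection of phospho-ERK; activity normalized to basal and full-stimulation controls.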
TSHR ag: qHTS Assay for Agonists of the Thyroid Stimulating Hormone Receptor. Thyrotropin receptor (Homo sapiens), P16473. HEK293-CNG-TSHR cells (CNG channel as cAMP sensor), membrane potential dye, cAMP. Potency, µM (titrated, usually from 57.1 µM), most hits filed as activators. 73,000 tested, 0.48% active. AID 926, 2007; active = well fitted activation curve with a large enough effect in the main read-out, with a control signal flat, not every such curve was filed as active; inconclusive = small, poorly fitted or top-dose-only effect, or a change in a side signal; inactive = no such curve, though single readings can be large or run the other way; reference of the percent scale not stated here;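 note: the control signal comes from parental cells without the receptor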
Target sequence (P16473 whole entry, looked up): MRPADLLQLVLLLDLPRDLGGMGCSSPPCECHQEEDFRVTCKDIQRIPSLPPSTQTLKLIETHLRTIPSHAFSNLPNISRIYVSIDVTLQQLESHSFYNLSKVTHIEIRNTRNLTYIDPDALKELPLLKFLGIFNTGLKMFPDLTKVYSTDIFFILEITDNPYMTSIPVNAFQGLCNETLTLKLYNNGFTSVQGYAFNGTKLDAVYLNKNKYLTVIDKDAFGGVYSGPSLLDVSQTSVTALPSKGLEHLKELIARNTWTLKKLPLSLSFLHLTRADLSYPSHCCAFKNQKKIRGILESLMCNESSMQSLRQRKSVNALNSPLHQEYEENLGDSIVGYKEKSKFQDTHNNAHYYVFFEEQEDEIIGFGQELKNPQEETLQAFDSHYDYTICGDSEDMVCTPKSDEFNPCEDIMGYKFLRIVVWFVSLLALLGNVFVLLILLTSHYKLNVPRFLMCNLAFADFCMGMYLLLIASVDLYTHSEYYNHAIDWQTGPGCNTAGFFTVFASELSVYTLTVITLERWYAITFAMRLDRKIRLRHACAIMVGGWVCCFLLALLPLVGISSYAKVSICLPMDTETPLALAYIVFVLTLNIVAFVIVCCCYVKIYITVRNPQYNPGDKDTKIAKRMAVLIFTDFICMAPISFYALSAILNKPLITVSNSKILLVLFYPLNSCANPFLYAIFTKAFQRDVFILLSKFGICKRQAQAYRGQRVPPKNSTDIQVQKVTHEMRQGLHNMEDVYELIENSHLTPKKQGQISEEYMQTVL
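HEK 293 cells stably expressing TSHR and a cAMP-gated CNG channel; parental CNG-only cells as counterscreen. Cells preloaded 60 min with membrane potential dye plus 100 uM RO 20-1724, then compound 30 min; fluorescence read at 590 nm.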
Tau fil binding: qHTS Assay for Tau Filament Binding | recombinant tau filaments, thioflavin S fluorescence, 15 h; filaments grown with octadecylsulfate alongside compound | Microtubule-associated protein tau (Homo sapiens), P10636 | AID 596, 2007 | 71,000 tested, 2% active | Potency, µM (top dose mostly 57.1 µM);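 note: actives lower thioflavin S fluorescence by blocking filaments or displacing dye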
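Thioflavine S fluorescence (ex 450, em 510 nm) reports filaments formed from 1 uM human tau plus 30 uM ODS over 15 h at 37 C (10 mM HEPES pH 7.4, 100 mM NaCl, 5 mM DTT); compounds displacing dye or blocking filaments lower signal.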
CRE Fsk mod: Cell signaling CRE-BLA (Fsk stim). CHO CRE-bla reporter (cAMP response element driving beta-lactamase), forskolin EC10, beta-lactamase ratio. Potency, µM (highest dose often 38.2 µM), hits mostly activators. 71,000 tested, 2.5% active. AID 662, 2007; active = well fitted activation curve with a large enough effect in the signal ratio, with a control signal flat, not every such curve was filed as active; inconclusive = small, poorly fitted or top-dose-only effect, or effect the other way, or a change in a side signal; the % refers to the signal ratio
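The 460nm/530nm emission ratio after CCF4 loading defined %Activity, from which AC50 values were obtained. CRE-bla CHO cells received compound dilution series together with an EC10 level of NKH 477 for 3 hours at 37 degrees Celsius.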
HEK293 cAMP ctrl: qHTS Assay for Agonists of the Thyroid Stimulating Hormone Receptor: Activators of Intracellular cAMP Concentrations in Parental HEK 293; parental HEK293 CNG cAMP sensor, membrane potential fluorescence; Potency, µM (highest dose often 57.1 µM), hits mostly activators; 73,000 tested, 2.5% active; AID 938, 2007; note: nearly all actives have a fitted effect of over 55% in size
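Parental HEK 293 cells stably expressing a cAMP-gated CNG channel were loaded with membrane potential dye containing 100 uM RO 20-1724 for 60 min. Compound added for 30 min; depolarization read as fluorescence intensity at 590 nm.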
Hits are given with their value; ! = not confirmed by another sample; [ ] = dose if it differs, or a comment. Compounds with a hit are over-represented: about 7.6% of the library has one in this group of screens. Unless noted, calls come from the whole dose curve; as a rule, active = well fitted curve in the direction sought with a large enough effect; inconclusive = small, poorly fitted or top-dose-only effect, or another doubt; inactive = no such curve, though single readings can be large; an effect the other way counts as inactive or inconclusive.

Screening Clc1ccc([C@H](Cn2ccnc2)OCc2c(Cl)cccc2Cl)c(Cl)c1 returned ERK AVP inh inactive, TSHR ag inconclusive, Tau fil binding inactive, CRE Fsk mod inconclusive and HEK293 cAMP ctrl inconclusive.
For O=C(Nc1nc2ccccc2n1CCN1CCCCC1)c1ccco1 the results were ERK AVP inh inactive, TSHR ag inconclusive, Tau fil binding inactive, CRE Fsk mod inactive and HEK293 cAMP ctrl inactive.
Screening CN1C(=O)CC(N2CCC(c3nc4ccccc4[nH]3)CC2)C1=O (stereo not given) returned ERK AVP inh inactive, TSHR ag inactive, Tau fil binding 20µM, CRE Fsk mod inactive and HEK293 cAMP ctrl inactive.
Cc1cc(NC(=O)c2cc(-c3cccs3)nc3ccccc23)no1 was read as ERK AVP inh inactive, TSHR ag inconclusive, Tau fil binding inactive, CRE Fsk mod inconclusive and HEK293 cAMP ctrl 15.8µM.
`CCN(Cc1ccccc1)Cc1cc(OC)cc(OC)c1` gave ERK AVP inh inactive, TSHR ag inconclusive, Tau fil binding inactive[11.4 µM], CRE Fsk mod inconclusive and HEK293 cAMP ctrl 5µM.
Screening O=C(CCn1nc(-c2ccc(Cl)cc2)ccc1=O)N1CCN(c2ccccn2)CC1 returned ERK AVP inh inactive, TSHR ag inactive, Tau fil binding inactive, CRE Fsk mod 4µM and HEK293 cAMP ctrl inactive.
`COc1ccccc1NC(=O)CSc1nnc(-c2ccco2)o1` gave ERK AVP inh inactive, TSHR ag inactive, Tau fil binding inactive, CRE Fsk mod inactive and HEK293 cAMP ctrl inactive.
`c1ccc(OCCn2c(-c3ccco3)nc3ccccc32)cc1` gave TSHR ag inconclusive and HEK293 cAMP ctrl 25.1µM.
`O=C(CSc1nc2sc3c(c2c(=O)n1-c1ccccc1)CCCC3)NCc1ccco1` gave TSHR ag inactive, Tau fil binding inactive, CRE Fsk mod inconclusive and HEK293 cAMP ctrl inactive.
For Cn1c(=O)c2c(nc(CN3CCN(c4cccc(Cl)c4)CC3)n2CCc2ccccc2)n(C)c1=O the results were ERK AVP inh inactive, TSHR ag inconclusive, Tau fil binding inactive, CRE Fsk mod inconclusive and HEK293 cAMP ctrl 7.9µM.
Screening COc1ccc2nc(C)cc(N3CCOCC3)c2c1 returned ERK AVP inh inactive, TSHR ag inactive, Tau fil binding inactive, CRE Fsk mod inactive and HEK293 cAMP ctrl inactive.
For COc1ccc(NC(=O)C2CCCN2S(=O)(=O)c2ccc3c(c2)CCC(=O)N3)c(OC)c1 (stereo not given) the results were ERK AVP inh inactive, TSHR ag inactive, Tau fil binding 25.1µM, CRE Fsk mod inconclusive and HEK293 cAMP ctrl inactive.
CCNc1ncc2nc(-c3cccc(C#N)c3)c(=O)n(Cc3cccc(OC)c3)c2n1 was read as ERK AVP inh inactive, TSHR ag inactive, Tau fil binding inactive, CRE Fsk mod 0.316µM and HEK293 cAMP ctrl inactive.
Screening CN(C(=O)c1ccccc1C(=O)O)C1CC(C)(C)NC(C)(C)C1 returned TSHR ag inactive, Tau fil binding inactive, CRE Fsk mod inactive and HEK293 cAMP ctrl inactive.
Screening O=C(c1cc2nc3c(c(C(F)(F)F)n2n1)CCc1ccccc1-3)N1CCN2CCCC2C1 (stereo not given) returned ERK AVP inh inactive, TSHR ag inactive, Tau fil binding 12.6µM, CRE Fsk mod inconclusive and HEK293 cAMP ctrl inactive.
`Cn1c(=O)c(-c2cccs2)nc2cncnc21` gave ERK AVP inh inactive, TSHR ag inactive, Tau fil binding inactive, CRE Fsk mod 10µM and HEK293 cAMP ctrl inactive.
CCOC(=O)OCC1OC(c2ccccc2)C=CC1OC(=O)OCC (stereo not given) was read as ERK AVP inh inactive[11.5 µM], TSHR ag inactive[11.4 µM] and HEK293 cAMP ctrl inactive[11.4 µM].
`CS(=O)(=O)N1CCC2(CCCN(C(=O)Nc3cccc(C#N)c3)C2)CC1` gave ERK AVP inh inactive, TSHR ag inactive, Tau fil binding inactive, CRE Fsk mod inactive and HEK293 cAMP ctrl inactive.
`Cc1oc(-c2nc3ccccc3n2C)cc1C(=O)c1ccccc1` gave ERK AVP inh inactive, TSHR ag inconclusive, Tau fil binding inactive, CRE Fsk mod inconclusive and HEK293 cAMP ctrl 25µM.
`CCN(CC)CCn1c(-c2ccccc2)nc2c(N3CCOCC3)nc(C)nc21` gave ERK AVP inh inactive, TSHR ag inconclusive, Tau fil binding inactive, CRE Fsk mod inactive and HEK293 cAMP ctrl inconclusive.
For CCNc1ncc2nc(-c3ccc(OC)cc3)c(=O)n(Cc3cccc(OC)c3)c2n1 the results were ERK AVP inh inactive, TSHR ag inconclusive, Tau fil binding inactive, CRE Fsk mod inconclusive and HEK293 cAMP ctrl inconclusive.
`Cc1cccc(S(=O)(=O)c2c(N)n(Cc3ccco3)c3nc4ccccc4nc23)c1` gave ERK AVP inh inactive, TSHR ag inactive, Tau fil binding inactive, CRE Fsk mod inactive and HEK293 cAMP ctrl inactive.
`COc1ccc(C(=O)Nc2cc(-c3nn4c(C)nnc4s3)ccc2C)cc1` gave TSHR ag inactive, Tau fil binding inactive, CRE Fsk mod inconclusive and HEK293 cAMP ctrl inactive.
`CCC[C@H]1C[C@H](C(=O)N[C@@H]([C@H]2O[C@@H](SC)[C@@H](O)[C@@H](O)[C@@H]2O)[C@H](C)Cl)N(C)C1` gave ERK AVP inh inactive, TSHR ag inactive, Tau fil binding inactive, CRE Fsk mod inactive and HEK293 cAMP ctrl inactive.
`COC(=O)c1ccc(CSc2nc3c(cnn3-c3ccc(C)cc3)c(=O)[nH]2)o1` gave ERK AVP inh inactive, Tau fil binding inactive, CRE Fsk mod 6.3µM and HEK293 cAMP ctrl inactive.
`Cc1cccc2cc(CN(Cc3nnnn3Cc3ccco3)C3CCCC3)c3nnnn3c12` gave ERK AVP inh inactive, TSHR ag inconclusive, Tau fil binding inactive, CRE Fsk mod inconclusive and HEK293 cAMP ctrl 10µM.
For CNCCCC12CCC(c3ccccc31)c1ccccc12 the results were ERK AVP inh inactive, TSHR ag inconclusive, Tau fil binding 16µM!, CRE Fsk mod inactive and HEK293 cAMP ctrl 40µM!.
`CCOC(=O)N1CCC(N2Cc3cccc(C(=O)NCc4ccc(OC)cc4)c3C2=O)CC1` gave ERK AVP inh inactive, TSHR ag inactive, Tau fil binding inactive, CRE Fsk mod inconclusive and HEK293 cAMP ctrl inactive.
`Cn1cccc1C(=O)N1CCC2(CCCN(c3ccncc3)C2)CC1` gave ERK AVP inh inactive, TSHR ag inactive, Tau fil binding inactive, CRE Fsk mod inactive and HEK293 cAMP ctrl inactive.
CO[C@H]1COC(=O)C/C=C\[C@@H](C)COC(=O)[C@@H](OCc2ccccc2)/C=C\[C@@H]1C was read as ERK AVP inh inactive[11.5 µM], TSHR ag inconclusive and HEK293 cAMP ctrl inconclusive.
Screening CCN(CCCNC(=O)CCc1nc(-c2ccc(OC)cc2)no1)c1cccc(C)c1 returned ERK AVP inh inactive, TSHR ag 12.6µM, Tau fil binding inconclusive, CRE Fsk mod inactive and HEK293 cAMP ctrl inactive.
CCCCNc1nc(C)nc2c1nc(-c1ccccc1)n2CC1CCCN1CC (stereo not given) was read as ERK AVP inh inconclusive, TSHR ag inconclusive, Tau fil binding inactive, CRE Fsk mod inactive and HEK293 cAMP ctrl 16µM.
